The test is described as follows: compound effects on differentiated 3T3-L1 adipocyte viability – cell-based, 3T3-L1 adipocytes, calcein-AM fluorescence, 48 h, basal, profiling panel (AID 1163). Further: test concentration not given here. Particulars: 3T3-L1 adipocytes viability, higher = more signal.
With `[N-]=[N+]=NCc1ccccc1C[C@@]1(C(=O)N2CCCCC2)N=C(c2ccc(OCCCO)cc2)O[C@@H]1c1ccccc1`, the z-score is -0.813.

For `O=C1O[C@@H](c2ccccc2)[C@@H](c2ccccc2)N2[C@@H](c3ccc(OCCO)cc3)[C@]3(C(=O)Nc4ccccc43)[C@@H](C(=O)O)[C@H]12`, the z-score is 0.624.

`CC(CO)N1C(=O)[C@@H]2[C@H]3C(=O)OCC=C[C@H]3OC23C=CCN(C(C)(C)C)C(=O)[C@@H]13` (stereo partly drawn): the z-score was -0.643.

`CN1C(=O)C2C=CC(C(O)c3cccc4ccccc34)N(N3CCCCC3)C2C1=O` (stereo not drawn): the z-score is -0.576.

Regarding `CN(C)C(=O)[C@]1(CCS(=O)(=O)c2ccccc2)N=C(c2ccc(OCCCO)cc2)O[C@@H]1c1ccccc1N=[N+]=[N-]`, the z-score is 0.503.

For `COC(=O)[C@@]1(Cc2ccc(F)cc2)[C@H]2c3cc(C(=O)N4CCCC4)n(CCc4ccc(O)c(O)c4)c3C[C@H]2CN1C(=O)c1ccccc1`, the z-score is -0.0428.

Regarding `CN(C)CCCNC(=O)[C@@]1(c2ccc([N+](=O)[O-])cc2)CC(=O)N(CC23CC4CC(CC(C4)C2)C3)[C@@H]1c1ccc(CO)cc1I`, the z-score was -0.0899.

`Cc1cc(C)c(C(O)C2C=CC3C(=O)NC(=O)C3N2Nc2ccc(Cl)cc2Cl)c(C)c1` (stereo not drawn): the z-score was -0.22.

On to `COCCOC(=O)N1C(=O)[C@@]2(c3cc(C#CC4=CCCCC4)ccc31)[C@H](c1ccc(OCCO)cc1)N1[C@H](c3ccccc3)[C@H](c3ccccc3)OC(=O)[C@H]1[C@@H]2C(=O)N1CCN(c2ncccn2)CC1`, for which the z-score is 1.18.

As to `C=CCC(OC(C)=O)[C@@H]1[C@@H](N(Cc2ccc(-c3ccccc3)cc2)C(=O)Cc2ccc(F)cc2)c2cc(OCCCO)ccc2N1C(=O)Cc1ccc(OC)cc1` (stereo partly drawn), the z-score was 0.0992.

In the case of `COC(=O)[C@@]1(Cc2ccc(OC)cc2)[C@H]2c3cc(C(=O)N(C)C)n(C[C@H](O)CO)c3C[C@H]2CN1C(=O)c1ccccc1`, the z-score is -0.503.

As to `Cn1cccc1C(O)C1C=CC2C(=O)NC(=O)C2N1Nc1ccc(Cl)cc1Cl` (stereo not drawn), the z-score is -0.457.

As to `COc1ccc([Si](C)(C)[C@@H]2[C@@H](CC(=O)N(CCO)Cc3ccccc3)O[C@]3(C(=O)N(Cc4cccc(N5C(=O)c6cccc7cccc5c67)c4)c4ccccc43)[C@H]2C)cc1`, the z-score was 1.43.

For `Cc1ccc(S[C@]2(C(=O)NCC(F)(F)F)CC(=O)N(Cc3ccccc3C(F)(F)F)[C@@H]2c2ccc(CO)cc2I)cc1`, the z-score is -0.438.

In the case of `CCOc1cc(C(O)C2C=CC3C(=O)N(c4ccccc4)C(=O)C3N2Nc2ccc(C#N)cc2)ccc1O` (stereo not drawn), the z-score was -0.958.

`COCCOC(=O)N1C(=O)[C@@]2(c3ccccc31)[C@H](C(=O)N1CCN(c3ncccn3)CC1)[C@H]1C(=O)O[C@H](c3ccccc3)[C@H](c3ccccc3)N1[C@@H]2c1ccc(O)cc1`: the z-score was 0.176.

Take `CCCC[C@@H]1C[C@H]1[C@@H](NC(=O)c1cccs1)c1ccc(C(F)(F)F)cc1`: the z-score was -0.249.

Regarding `COC(=O)c1ccc([C@H](NC(=O)c2ccco2)[C@]2(C)C[C@H]2C2CCCCC2)cc1`, the z-score is -1.2.

Turning to `O[C@@H](Cc1ccccc1)[C@@H](/C=C/C1CC1)N(CC#Cc1ccccc1)Cc1cccc(Cl)c1`, the z-score was -0.166.

`N#Cc1ccc(C(O)C2C=CC3C(=O)N(c4ccccc4)C(=O)C3N2Nc2ccccc2)cc1` (stereo not drawn): the z-score was 0.744.

For the molecule `CC(C)N1C(=O)c2ccccc2[C@@H](C(=O)NC2CC2)[C@@H]1c1ccc(CO)cc1`, the z-score was 0.774.

Take `COC(=O)c1nc2oc1CC[C@@H](CO)NC(=O)N(C)Cc1cnnn1C[C@H](Cc1ccccc1)NC2=O`: the z-score was -0.65.

Turning to `C=CCNC(=O)[C@@H]1[C@H]2C(=O)O[C@H](c3ccccc3)[C@H](c3ccccc3)N2[C@H](c2ccc(O)cc2)[C@@]12C(=O)N(C(=O)OCCOC)c1ccc(C#CC3(O)CCCCCC3)cc12`, the z-score is 0.284.

`O=C1C=C(c2ccccc2)C(=O)c2ccc([C@H]3Oc4ccccc4S(=O)(=O)N4CCC[C@@H]34)cc21`: the z-score is -0.319.

Consider `C=C(COC)/C(=C/C[C@H](OC(C)=O)c1ccc(OCCO)cc1)c1cc(C(=O)OC)ccc1OC`, for which the z-score was 0.852.

On to `CC(C)[Si](C#C[Si](C(C)C)(C(C)C)C(C)C)(O[C@H](C)c1cn([C@H](CO)Cc2ccccc2)nn1)C(C)C`, for which the z-score was -0.355.

In the case of `CC1CC/C=C\[C@H]2OC34C=CCN(C(C)C)C(=O)[C@H]3N(CCCCCCO)C(=O)[C@@H]4C2C(=O)O1` (stereo partly drawn), the z-score was 1.53.

Consider `CC1CC/C=C\[C@H]2OC34C=CCN(c5ccc(Cl)cc5)C(=O)[C@H]3N(CCCCCO)C(=O)[C@]4(C)C2C(=O)O1` (stereo partly drawn), for which the z-score was -0.607.

The record behind these values is PubChem BioAssay.
